Screening results from PubChem.
Six1-Eya2 inh = inhibitors of human Six1/Eya2 interaction; Q15475+O00167; activity change, % (no concentration beside the values); actives 0.56% (n = 360,000); AlphaScreen GST-Six1/His-Eya2 binding, biochemical; stronger effect = lower value; in the data active means activity change below about -65%; inconclusive means mostly about -30% to -63%
Target sequence (O00167 whole entry, looked up): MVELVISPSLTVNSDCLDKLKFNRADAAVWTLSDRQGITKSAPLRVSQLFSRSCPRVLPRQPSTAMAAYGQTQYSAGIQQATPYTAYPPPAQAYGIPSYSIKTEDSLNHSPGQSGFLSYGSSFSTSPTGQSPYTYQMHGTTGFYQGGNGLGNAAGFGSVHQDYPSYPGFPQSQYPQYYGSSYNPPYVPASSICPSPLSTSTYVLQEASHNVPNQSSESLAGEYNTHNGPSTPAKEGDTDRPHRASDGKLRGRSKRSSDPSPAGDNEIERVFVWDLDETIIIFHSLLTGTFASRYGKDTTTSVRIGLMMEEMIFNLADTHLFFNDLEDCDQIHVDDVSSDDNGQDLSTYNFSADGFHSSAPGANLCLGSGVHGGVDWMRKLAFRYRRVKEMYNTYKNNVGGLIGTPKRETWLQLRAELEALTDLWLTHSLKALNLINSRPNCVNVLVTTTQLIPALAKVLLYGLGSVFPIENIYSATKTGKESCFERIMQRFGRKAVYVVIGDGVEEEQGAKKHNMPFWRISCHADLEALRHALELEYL
Target sequence (Q15475 whole entry, looked up): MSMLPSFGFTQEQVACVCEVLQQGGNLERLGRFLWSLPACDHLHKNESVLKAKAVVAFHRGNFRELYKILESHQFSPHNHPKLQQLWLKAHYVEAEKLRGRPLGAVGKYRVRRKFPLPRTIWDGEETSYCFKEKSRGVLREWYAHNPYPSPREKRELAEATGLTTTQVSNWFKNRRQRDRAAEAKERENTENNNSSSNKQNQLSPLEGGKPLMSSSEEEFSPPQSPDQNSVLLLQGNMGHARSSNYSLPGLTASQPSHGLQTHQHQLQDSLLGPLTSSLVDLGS
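Six1/Eya2 binding was read as AlphaScreen signal after compounds were pinned into GST-Six1 plus His-tagged Eya2 (5X stock 250/500 nM) in pH 8.0 Tris/NaCl/TCEP buffer, beads added, then incubated 1 h, 37 C, dark.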
HepG2 viability = HepG2 cytotoxicity, counter-screen for TGF-b inhibitors | Potency, µM (titrated, usually from 46.1 µM), hits mostly cytotoxic | HepG2 CAGA-GFP viability, ATP luminescence, 18 h | actives 0.76% (n = 410,000) | AID 588856
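HepG2 CAGA-GFP cells (1000/well, DMEM with 1% FBS) received compound, then TGF-beta at 500 pg/mL final, and were incubated 18 hours at 37 degrees C. Viability was read by CellTiter-Glo luminescence. Media-only wells were set as complete cell-killing and DMSO as no toxicity.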
ATXN2 expr inh = reduces ATXN2 reporter expression in HEK-293 cells | HEK-293 ATXN2-luciferase reporter, luminescence, 24 h | actives 0.72% (n = 360,000) | Potency, µM (series often up to 57 µM), hits mostly inhibitors | AID 1745845; further: nearly all actives have a fitted effect of over 55% in size
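qHTS (up to 57 uM final) was run with 24 h compound exposure of reporter cells at 37 °C. Each well was multiplexed: SteadyGlo luminescence measured ATXN2-luciferase expression after a fluorogenic Gly-Phe-AFC viability readout (25 uM final).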
CtBP-E1A inh = CtBP/E1A binding inhibition; AlphaScreen GST-E1A/His-CtBP binding, 1536-well; stronger effect = lower value; activity change, % (no concentration beside the values); actives 0.49% (n = 340,000); in the data active means activity change below about -65%; inconclusive means mostly about -30% to -63%
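Homogeneous bead-based format: GST-tagged E1A captured on glutathione donor beads, His-tagged CtBP on nickel acceptor beads; compounds precede bead addition by 2 h at 37 °C.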
S2 tox = cell viability loss in ATXN counter-screen; S2 cells (HEK-293 line with an ATXN2-luciferase reporter) viability, CellTiter-Fluor protease fluorescence, 24 h; Potency, µM (titrated, usually from 56.7 µM), usual class: cytotoxic; actives 0.49% (n = 400,000); further: nearly all actives have a fitted effect of over 40% in size
TGFb SMAD3 inh = blocks TGF-b signaling; HepG2 CAGA-GFP TGF-b/SMAD3 reporter, GFP fluorescence, 18 h; TGF-beta stimulated, 500 pg/mL final; Potency, µM (titrated, usually from 46.1 µM), most hits filed as inhibitors; actives 1.2% (n = 410,000); further: nearly all actives have a fitted effect of over 65% in size
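Cell-based qHTS in HEPG2 carrying a CAGA-GFP Smad reporter; compounds added before 500 pg/mL final TGF-beta, 18 h incubation at 37 degrees C, GFP fluorescence quantified per cell by imaging cytometry.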
Each line names hits and unclear results; the compound was inactive in the other large screens; ! = not active in a repeat. Compounds with a hit are over-represented: about 2.8% of the library has one in this group of screens. Unless noted, the call rests on the fitted dose curve; in most records, active means well fitted curve in the direction sought with a large enough effect; inconclusive means small, poorly fitted or top-dose-only effect, or another doubt; inactive means no such curve, though single readings can be large; an effect the other way counts as inactive or inconclusive.

O=C(CCc1ccccc1)c1ccc2c(c1)OCCCO2	TGFb SMAD3 inh inconclusive
CCOc1ccccc1NC(=O)c1cc2ccc3cccnc3c2[nH]1	none (no result: Six1-Eya2 inh, ATXN2 expr inh, CtBP-E1A inh, S2 tox)
O=c1c2ccccc2nc(N/N=C/c2c(O)ccc3ccccc23)n1O	Six1-Eya2 inh -89.5, ATXN2 expr inh inconclusive, CtBP-E1A inh -93.7
COc1cc(N/N=C/c2ccccc2O)ncn1	Six1-Eya2 inh -88, ATXN2 expr inh inconclusive, CtBP-E1A inh -96
COc1cccc(-c2cn3nc4c(nc3n2)CCCC4)c1	ATXN2 expr inh inconclusive
CC(/C=C/C=C/c1ccccc1)=N/NC(=O)c1ccc2c(c1)OCCO2	HepG2 viability 11µM
CCOC(=O)c1ccc(N2C(=O)c3[nH]nc(-c4ccc(OC)cc4)c3C2c2cccc(O)c2)cc1 (configuration not stated)	HepG2 viability 10µM, ATXN2 expr inh inconclusive, TGFb SMAD3 inh 15.8µM (no result: Six1-Eya2 inh, CtBP-E1A inh, S2 tox)
O=C(CCS(=O)(=O)c1ccc(Br)s1)Nc1cc(C(F)(F)F)cc(C(F)(F)F)c1	HepG2 viability 15.8µM, ATXN2 expr inh inconclusive, S2 tox inconclusive, TGFb SMAD3 inh inconclusive (no result: Six1-Eya2 inh, CtBP-E1A inh)
O=C(Oc1ccc(NC2=C(Cl)C(=O)c3ccccc3C2=O)cc1)c1ccc([N+](=O)[O-])cc1	S2 tox inconclusive (no result: ATXN2 expr inh, CtBP-E1A inh)
O=C(NCCN1CCOCC1)c1cnn(-c2nccc(-c3ccccc3F)n2)c1C1CC1	none (no result: Six1-Eya2 inh, HepG2 viability, ATXN2 expr inh, CtBP-E1A inh, TGFb SMAD3 inh)
CC(/C=C/C=C/c1ccccc1)=N\NC(=O)c1cccnc1	none (no result: S2 tox)
O=C(NCC1CCN(Cc2ccccc2Cl)CC1)c1cc2ccc3cccnc3c2[nH]1	HepG2 viability 16µM, TGFb SMAD3 inh 16µM (no result: Six1-Eya2 inh, ATXN2 expr inh, CtBP-E1A inh, S2 tox)
CCCCC(=O)NC(c1ccccc1)c1ccc2cccnc2c1O (configuration not stated)	Six1-Eya2 inh -66, ATXN2 expr inh inconclusive, CtBP-E1A inh inconclusive, TGFb SMAD3 inh inconclusive
Cc1cc(NC(=O)CCCn2c(C)c3cnn(-c4ccccc4)c(=O)c3c2C)ccc1Br	TGFb SMAD3 inh 7.1µM (no result: Six1-Eya2 inh, ATXN2 expr inh, CtBP-E1A inh, S2 tox)
CC(=O)c1cccc(NC(=O)CCS(=O)(=O)c2ccc(Br)s2)c1	none
CCC1CN(C(=O)N2CCC(C(=O)NCc3cccc(OC)c3OC)CC2)c2cc(C)ccc2O1 (configuration not stated)	TGFb SMAD3 inh 11.2µM!
CC(=O)NC(c1ccco1)c1cc(Cl)c2cccnc2c1O (configuration not stated)	ATXN2 expr inh 8.9µM, S2 tox inconclusive, TGFb SMAD3 inh inconclusive (no result: Six1-Eya2 inh, CtBP-E1A inh)
CCOc1ccc(Nc2oc(-c3ccc(COc4ccccc4C)o3)nc2C#N)cc1	S2 tox inconclusive (no result: Six1-Eya2 inh, CtBP-E1A inh)
CCc1cc2c(cc3c(=O)n(CC(=O)NC4CCCCC4)ncn32)s1	none (no result: Six1-Eya2 inh, ATXN2 expr inh, CtBP-E1A inh, S2 tox)
O=C(CCSc1nc2ccccc2s1)N/N=C/c1c(O)ccc2ccccc12	ATXN2 expr inh 3.16µM
CCOc1ccc(NC(=O)c2ccc3c(=O)n4c(nc3c2)CCCCC4)cc1	HepG2 viability 8.9µM!
Cc1cc(Nc2ccc(Cl)cc2)nc(NCc2ccccc2)n1	HepG2 viability 11µM, ATXN2 expr inh inconclusive, S2 tox inconclusive, TGFb SMAD3 inh inconclusive
Cc1cc(O)c2ccccc2c1O	ATXN2 expr inh 8.9µM, S2 tox inconclusive (no result: Six1-Eya2 inh, HepG2 viability, CtBP-E1A inh, TGFb SMAD3 inh)
C=CCn1c(=NC(=O)c2ccc(S(=O)(=O)N3CCc4ccccc4C3)cc2)sc2cc(S(N)(=O)=O)ccc21	none
Cc1ccc2nc(CNC(=O)c3cc(NC(=O)c4ccccc4)cc4ncn(C5CCCC5)c34)cn2c1	none (no result: Six1-Eya2 inh, HepG2 viability, ATXN2 expr inh, CtBP-E1A inh, TGFb SMAD3 inh)
CC1(C(=O)NS(=O)(=O)Cc2ccccc2C(F)(F)F)CCN1C(=O)C/C=C/c1ccccc1 (configuration not stated)	TGFb SMAD3 inh inconclusive
O=C(CCCc1ccccc1)c1ccc2c(c1)OCCO2	ATXN2 expr inh 10µM
